# Numbering of substitutions follows the chain as printed.
# Key:
# Experiment in all cases: PBM; 200 nM protein, PBS
# Details in all cases: dsDNA, one strand shown
# NKX2-5 [1] = biological target: NKX2-5 (Homo sapiens, UniProt P52952 125-210, R139K)
# NKX2-4 [2] = biological target: T1, NKX2-4 (Homo sapiens, UniProt Q9H2Z4 175-261, P217L)
# T1 sequence: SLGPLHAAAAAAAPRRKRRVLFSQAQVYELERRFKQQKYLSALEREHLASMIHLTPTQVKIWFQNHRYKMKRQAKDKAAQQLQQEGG
# NKX2-4 [3] = biological target: T2, NKX2-4 (Homo sapiens, UniProt Q9H2Z4 175-261, T231S)
# T2 sequence: T1 sequence with L43P, T57S
# NKX2-4 [4] = biological target: T3, NKX2-4 (Homo sapiens, UniProt Q9H2Z4 175-261)
# T3 sequence: T1 sequence with L43P
# NKX2-6 [5] = biological target: T4, NKX2-6 (Homo sapiens, UniProt A6NCS4 118-204, R150C)
# T4 sequence: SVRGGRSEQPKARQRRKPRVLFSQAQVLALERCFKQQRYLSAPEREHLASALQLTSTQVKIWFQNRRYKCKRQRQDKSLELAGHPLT
# NKX2-6 [6] = biological target: T5, NKX2-6 (Homo sapiens, UniProt A6NCS4 118-204)
# T5 sequence: T4 sequence with C33R
# NKX2-4 [7] = biological target: T6, NKX2-4 (Homo sapiens, UniProt Q9H2Z4 175-261, R246Q)
# T6 sequence: T1 sequence with L43P, R72Q
# NKX2-6 [8] = biological target: T7, NKX2-6 (Homo sapiens, UniProt A6NCS4 118-204, F151L)
# T7 sequence: T4 sequence with C33R, F34L
# NKX3-2 [9] = biological target: NKX3-2 (Homo sapiens, UniProt P78367 192-278, P234S)
# NKX3-2 (Homo sapiens, UniProt P78367 192-278, P234S), sequence (P78367 192-278 P234S): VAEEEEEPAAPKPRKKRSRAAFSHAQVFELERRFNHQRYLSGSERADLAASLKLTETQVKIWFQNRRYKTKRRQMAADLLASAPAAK
# NKX2-5 [10] = biological target: NKX2-5 (Homo sapiens, UniProt P52952 125-210)
# NKX2-5 (Homo sapiens, UniProt P52952 125-210), sequence (P52952 125-210): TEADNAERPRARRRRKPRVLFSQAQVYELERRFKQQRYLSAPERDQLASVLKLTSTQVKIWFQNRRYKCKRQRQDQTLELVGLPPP
# NKX3-2 [11] = biological target: NKX3-2 (Homo sapiens, UniProt P78367 192-278)
# NKX3-2 (Homo sapiens, UniProt P78367 192-278), sequence (P78367 192-278): as the sequence (P78367 192-278 P234S) above, with S43P counted along it
# NKX2-5 (Homo sapiens, UniProt P52952 125-210, R139K), sequence (P52952 125-210 R139K): as the sequence (P52952 125-210) above, with R15K counted along it
Sequence,binding signal (NKX2-5 [1]),binding signal (NKX2-4 [2]),binding signal (NKX2-4 [3]),binding signal (NKX2-4 [4]),binding signal (NKX2-6 [5]),binding signal (NKX2-6 [6]),binding signal (NKX2-4 [7]),binding signal (NKX2-6 [8]),binding signal (NKX3-2 [9]),binding signal (NKX2-5 [10]),binding signal (NKX3-2 [11])
AAGTACTC,"12.7 upbm affinity estimate (log intensity, higher = more binding, comparable within an allelic series)","12.7 upbm affinity estimate (log intensity, higher = more binding, comparable within an allelic series)","13.1 upbm affinity estimate (log intensity, higher = more binding, comparable within an allelic series)","12.6 upbm affinity estimate (log intensity, higher = more binding, comparable within an allelic series)","11.8 upbm affinity estimate (log intensity, higher = more binding, comparable within an allelic series)","13.6 upbm affinity estimate (log intensity, higher = more binding, comparable within an allelic series)","13.2 upbm affinity estimate (log intensity, higher = more binding, comparable within an allelic series)","10.8 upbm affinity estimate (log intensity, higher = more binding, comparable within an allelic series)","12.7 upbm affinity estimate (log intensity, higher = more binding, comparable within an allelic series)","12.6 upbm affinity estimate (log intensity, higher = more binding, comparable within an allelic series)","12.8 upbm affinity estimate (log intensity, higher = more binding, comparable within an allelic series)"
CCACTTAC,"13 upbm affinity estimate (log intensity, higher = more binding, comparable within an allelic series)","12.6 upbm affinity estimate (log intensity, higher = more binding, comparable within an allelic series)","12.9 upbm affinity estimate (log intensity, higher = more binding, comparable within an allelic series)","12.4 upbm affinity estimate (log intensity, higher = more binding, comparable within an allelic series)","12.2 upbm affinity estimate (log intensity, higher = more binding, comparable within an allelic series)","13.7 upbm affinity estimate (log intensity, higher = more binding, comparable within an allelic series)","13 upbm affinity estimate (log intensity, higher = more binding, comparable within an allelic series)","11 upbm affinity estimate (log intensity, higher = more binding, comparable within an allelic series)","13.2 upbm affinity estimate (log intensity, higher = more binding, comparable within an allelic series)","12.8 upbm affinity estimate (log intensity, higher = more binding, comparable within an allelic series)","13.3 upbm affinity estimate (log intensity, higher = more binding, comparable within an allelic series)"
CACTTGAC,"12.9 upbm affinity estimate (log intensity, higher = more binding, comparable within an allelic series)","12.7 upbm affinity estimate (log intensity, higher = more binding, comparable within an allelic series)","13.1 upbm affinity estimate (log intensity, higher = more binding, comparable within an allelic series)","12.6 upbm affinity estimate (log intensity, higher = more binding, comparable within an allelic series)","11.9 upbm affinity estimate (log intensity, higher = more binding, comparable within an allelic series)","13.7 upbm affinity estimate (log intensity, higher = more binding, comparable within an allelic series)","13.3 upbm affinity estimate (log intensity, higher = more binding, comparable within an allelic series)","11.2 upbm affinity estimate (log intensity, higher = more binding, comparable within an allelic series)","12.1 upbm affinity estimate (log intensity, higher = more binding, comparable within an allelic series)","12.9 upbm affinity estimate (log intensity, higher = more binding, comparable within an allelic series)","12.2 upbm affinity estimate (log intensity, higher = more binding, comparable within an allelic series)"
AACCACTT,"12.9 upbm affinity estimate (log intensity, higher = more binding, comparable within an allelic series)","12.7 upbm affinity estimate (log intensity, higher = more binding, comparable within an allelic series)","13.1 upbm affinity estimate (log intensity, higher = more binding, comparable within an allelic series)","12.6 upbm affinity estimate (log intensity, higher = more binding, comparable within an allelic series)","12 upbm affinity estimate (log intensity, higher = more binding, comparable within an allelic series)","13.7 upbm affinity estimate (log intensity, higher = more binding, comparable within an allelic series)","13.2 upbm affinity estimate (log intensity, higher = more binding, comparable within an allelic series)","10.9 upbm affinity estimate (log intensity, higher = more binding, comparable within an allelic series)","12.9 upbm affinity estimate (log intensity, higher = more binding, comparable within an allelic series)","12.8 upbm affinity estimate (log intensity, higher = more binding, comparable within an allelic series)","12.9 upbm affinity estimate (log intensity, higher = more binding, comparable within an allelic series)"
ACAAGTGG,"12.9 upbm affinity estimate (log intensity, higher = more binding, comparable within an allelic series)","12.6 upbm affinity estimate (log intensity, higher = more binding, comparable within an allelic series)","13.1 upbm affinity estimate (log intensity, higher = more binding, comparable within an allelic series)","12.5 upbm affinity estimate (log intensity, higher = more binding, comparable within an allelic series)","12 upbm affinity estimate (log intensity, higher = more binding, comparable within an allelic series)","13.7 upbm affinity estimate (log intensity, higher = more binding, comparable within an allelic series)","13.2 upbm affinity estimate (log intensity, higher = more binding, comparable within an allelic series)","10.8 upbm affinity estimate (log intensity, higher = more binding, comparable within an allelic series)","12.6 upbm affinity estimate (log intensity, higher = more binding, comparable within an allelic series)","12.8 upbm affinity estimate (log intensity, higher = more binding, comparable within an allelic series)","12.7 upbm affinity estimate (log intensity, higher = more binding, comparable within an allelic series)"
GTACTTCA,"12.5 upbm affinity estimate (log intensity, higher = more binding, comparable within an allelic series)","12.7 upbm affinity estimate (log intensity, higher = more binding, comparable within an allelic series)","13.1 upbm affinity estimate (log intensity, higher = more binding, comparable within an allelic series)","12.6 upbm affinity estimate (log intensity, higher = more binding, comparable within an allelic series)","11.7 upbm affinity estimate (log intensity, higher = more binding, comparable within an allelic series)","13.4 upbm affinity estimate (log intensity, higher = more binding, comparable within an allelic series)","13.2 upbm affinity estimate (log intensity, higher = more binding, comparable within an allelic series)","10.8 upbm affinity estimate (log intensity, higher = more binding, comparable within an allelic series)",–,"12.4 upbm affinity estimate (log intensity, higher = more binding, comparable within an allelic series)",–
